High-throughput results deposited in PubChem by National Center for Advancing Translational Sciences (NCATS).
Shown are actives, neighbours in structure and some others; about 12% of the full set was active somewhere.
HP1b binding inh = blocks HP1-beta chromodomain binding to methylated histone tails; hit rate 0.56% among 390,000; AlphaScreen HP1-beta / biotin-H3K9me3 peptide binding; P83916; AID 540317; Potency, µM (titrated, usually from 114 µM), without a hit: at the highest dose activity change, negative = inhibition, hits mostly inhibitors; also: nearly all actives have a fitted effect of over 70% in size
Target sequence (P83916 whole entry, looked up): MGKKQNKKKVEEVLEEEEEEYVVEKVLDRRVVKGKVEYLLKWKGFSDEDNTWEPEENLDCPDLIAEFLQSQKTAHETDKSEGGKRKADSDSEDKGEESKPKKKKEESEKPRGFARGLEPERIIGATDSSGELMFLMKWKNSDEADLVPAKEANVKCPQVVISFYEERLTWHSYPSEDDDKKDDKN
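HP1-beta protein (50 nM final) preincubated 30 min at room temperature with biotinylated H3(1-18)K9me3 peptide (50 nM) in PBS pH 7.4, 0.01% Tween-20, then compound added for 30 min. AlphaScreen streptavidin donor/nickel chelate acceptor beads (10 ug/mL final), 30 min dark, luminescence read.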
JMJD2A Tudor = inhibitors of human JMJD2A Tudor domain; O75164; AlphaScreen JMJD2A-Tudor / H3K4me3 peptide binding; Potency, µM (doses to about 114 µM), for inactives: at the top dose activity change, negative = inhibition, hits mostly inhibitors; hit rate 4.4% among 390,000; AID 504339; also: % is scaled to controls: 0 for no effect and ±100 for the full control effect; nearly all actives have a fitted effect of over 50% in size
BAZ2B block = inhibitors of human BAZ2B bromodomain. Q9UIF8. AlphaScreen BAZ2B-H3K14Ac peptide displacement. Potency, µM (top dose mostly 114 µM), for the others: top-dose activity change, negative = inhibition, usual class: inhibitors. hit rate 4.4% among 360,000; also: % is scaled to controls: 0 for no effect and ±100 for the full control effect; nearly all actives have a fitted effect of over 60% in size
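Compounds, titrated to a top concentration of 110 uM, were incubated 30 min at room temperature with preformed BAZ2B/acetyl-K14 H3 peptide complex (50 nM each). Proximity signal was measured by AlphaScreen after 20 min with beads.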
G9a block = inhibitors of human histone lysine methyltransferase G9a | Q96KQ7 | hit rate 8.8% among 350,000 | Potency, µM (titrated, usually from 102 µM), for inactives: at the top dose activity, negative = inhibition, most hits filed as inhibitors | G9a H3K9 monomethylation, AlphaScreen, 2 h; also: % is scaled to controls: 0 for no effect and ±100 for the full control effect; nearly all actives have a fitted effect of over 75% in size
Target sequence (Q96KQ7 913-1193 limits assumed): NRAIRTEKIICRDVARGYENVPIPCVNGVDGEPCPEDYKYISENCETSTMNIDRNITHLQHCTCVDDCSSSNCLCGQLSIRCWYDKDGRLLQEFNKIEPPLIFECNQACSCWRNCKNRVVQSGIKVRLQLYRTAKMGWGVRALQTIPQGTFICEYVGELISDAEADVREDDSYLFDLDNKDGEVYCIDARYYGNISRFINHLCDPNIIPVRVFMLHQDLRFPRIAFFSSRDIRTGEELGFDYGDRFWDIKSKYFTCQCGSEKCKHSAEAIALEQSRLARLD
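Step 1: enzyme (final 20 nM) with compound, 15 min RT. Step 2: substrate peptide 500 nM and SAM 20 uM, 2 h RT. Step 3: anti-H3K9me1 antibody and AlphaScreen beads, 10 min, then plate read.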
PLK1 PBD inh = blocks phosphopeptide binding to human PLK1 polo-box domain; Plk1 PBD binding of FITC phosphopeptide, fluorescence polarization; Potency, µM, for the others: max response, negative = inhibition, usual class: inhibitors; hit rate 2.8% among 360,000; AID 720504; also: series mostly up to about 57 µM; % is scaled to controls: 0 for no effect and ±100 for the full control effect; nearly all actives have a fitted effect of over 65% in size
Sfp inh = blocks B. subtilis Sfp PPTase activity; Biochemical Sfp PPTase activity, qHTS; AID 1490; Potency, µM, for the others: largest response in the series, negative = inhibition, usual class: inhibitors; hit rate 3.5% among 310,000;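 also: the enzyme is Sfp with the accession as filed and its product quenches rhodamine fluorescence; 0% = enzyme reaction without inhibitor and -100% = no enzyme wells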
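After 15 min at room temperature with compound, 15 nM Sfp received 5 uM rhodamine-CoA plus 12.5 uM BHQ-2-ybbR (50 mM Hepes pH 7.6, 10 mM MgCl2). Rate came from the fluorescence difference over 30 min, ex 525/em 598 nm.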
The depositor's hits bear a star; ? = inconclusive; . = not tested or not shown; ! = a repeat was not active; [ ] = another dose, or the depositor's remark. Calls follow the shape of the dose curve; as a rule, active = well fitted curve in the direction sought with a large enough effect; inconclusive = small, poorly fitted or top-dose-only effect, or another doubt; inactive = no such curve, though single readings can be large; an effect the other way counts as inactive or inconclusive. Potency is read from the fitted curve at half-maximal effect.

SMILES	HP1b binding inh	JMJD2A Tudor	BAZ2B block	G9a block	PLK1 PBD inh	Sfp inh
O=S(=O)(c1cccc(S(=O)(=O)N2CCC(Cc3ccccc3)CC2)c1)N1CCOCC1	-6%	-5%[11.4 µM]	-3%	?	27µM*	13%
COc1ccc(C(=O)COC(=O)c2cc(-c3cccs3)nc3ccccc23)cc1	40%	16%	27%	21%[59 µM]	.	.
O=C(CSC(=S)N1CCCC1)N1CCN(S(=O)(=O)c2cccc([N+](=O)[O-])c2)CC1	1%	-19%	-14%	40µM*	?	50µM*
COc1ccc(-c2noc(CSc3nnc(Cc4ccccc4)n3-c3ccccc3)n2)cc1OC	8%	-24%	-18%	-41%[59 µM]	.	.
COc1ccccc1C(=O)Nc1ccc(N2CCN(Cc3ccccc3)CC2)cc1	?	?	45µM*	?	1%	6%
CCc1ccc(N2CC(C(=O)N/N=C/c3ccccc3)CC2=O)cc1 (centres undefined)	-6%	?	.	.	27µM*	.
Cc1cc(C)cc(C(=O)NC(CC(N)=O)c2ccc(NCC3CC3)c([N+](=O)[O-])c2)c1 (centres undefined)	33%	-12%	5%[57.1 µM]	79µM*	4%	6%
COCCNC(=O)COc1cccc(Oc2ccccc2)c1	12%	-10%	-6%	-1%[12.7 µM]	-14%	-2%
O=C(Nc1ccc2oc(-c3cccnc3)nc2c1)c1ccc(Br)cc1	53%	-19%	0%	-4%[59 µM]	.	.
CN(C)c1ccc(CNC(=O)CN2CCSc3ccc(S(=O)(=O)N(C)C)cc32)cc1	-16%[57 µM]	45µM*	40µM*	7.9µM*	.	.
COc1ccc(NC(=O)c2cc(N3C(=O)C4C5CCC(C5)C4C3=O)ccc2Cl)c(OC)c1 (centres undefined)	38%	-28%	-38%	-38%	-22%	7%
CC[C@@H](C(=O)[C@@H](C)[C@@H](O)[C@H](C)CCc1ccc(C)c(O)c1C(=O)O)C1O[C@](CC)(C2CC[C@](O)(CC)[C@H](C)O2)C[C@@H]1C (some centres undefined)	.	.	.	.	.	0%
Cc1ccc([N+](=O)[O-])c(OCCN2CCc3ccccc3C2)c1	?	20µM*	50µM*	10µM*	-7%	-28%
CC(=O)Nc1cccc(/C(C)=N/NS(=O)(=O)c2ccc(C)cc2)c1	26%	-14%[11.4 µM]	-7%	50µM*	-8%	-4%
Cc1ccc(Nc2ncnc3nc[nH]c23)cc1	37%	-28%	.	.	.	.
COc1ccc(C(C2C(=O)CC(C)(C)CC2=O)C2C(=O)CC(C)(C)CC2=O)cc1COCC(F)(F)F	58%	3%	-7%	?	6.7µM*	?
Cc1ccc(CN2CCSc3ccc(C(=O)N4CCOCC4)cc32)cc1	23%	-28%	?	?	-5%	-9%
O=C(CC(Nc1cccc(Cl)c1Cl)C(=O)O)c1ccccc1 (centres undefined)	50%	-2%	-38%	28µM*	-10%	8.9µM*
CC(O)CN(Cc1cccc(Cl)c1)CC(C)O (centres undefined)	-25%	3.5µM*	56µM*	?	-1%	-3%
CCOc1ccc(-c2nonc2NC(=O)COc2ccccc2)cc1	31%	-11%	7%	-27%[59 µM]	.	.
Cc1cc(C)cc(NC(=O)CCc2nnc3n(C)c(=O)c4sccc4n23)c1	20%	-5%	2%	-1%[59 µM]	.	.
COc1cccc2c1Oc1ncccc1N(C(=O)CCC(=O)NCc1ccc(C)cc1)C2	21%	9%	-6%	5.6µM*!	-2%	14%
O=C(O)C1Sc2[nH]c(=O)sc2C2c3cc(Br)ccc3OC(=O)C12 (centres undefined)	?	-28%	?	.	30µM*	?
CCCN(C(=O)COC(=O)CSc1ccc([N+](=O)[O-])cc1)C1CCS(=O)(=O)C1 (centres undefined)	?	56µM*	-3%	22%[12.7 µM]	11µM*	.
Cc1nn(CCc2n[nH]c(=S)n2C)c(C)c1Br	21%	7.1µM*	-2%	?	-12%	11%
Cc1ccc(Cl)cc1NC(=O)C1CC(=O)Nc2ncnn21 (centres undefined)	46%	-4%[11.4 µM]	-22%	50µM*	-1%	7%
O=C(NCCc1ccc(F)cc1)c1ccc(Cl)c(S(=O)(=O)N2CCOCC2)c1	21%	-23%	?	18%[2.33 µM]	-3%	.
